The results in this text go back to PubChem BioAssay (NCATS).

Results filed as inconclusive are left out. Calls of active or inactive are those of the source. Calls come from the whole dose curve; as a rule, active = well fitted inhibition curve with a large enough effect in the main read-out, with a control signal flat (not every such curve was filed as active); inconclusive = small, poorly fitted or top-dose-only effect, or effect the other way, or a change in a side signal; inactive = no such curve, though single readings can be large or run the other way.

The experiment in a line: Nrf2 qHTS screen for inhibitors: Validation (AID 493153).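 For activity change, negative = inhibition: A549 cells with ARE-driven firefly luciferase reporter reporting Nrf2 activity; % of control where 0% means no effect.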 The conditions noted are these: A549 ARE-Fluc reporter, 18-24 h; Potency: luciferase luminescence; viability change: measured here: cytotoxicity max response; luciferase luminescence, at 46.1 µM (top of the series); activity change, negative = inhibition: at the top concentration. The source says: NIH Molecular Libraries Probe Production Network [MLPCN] NIH Chemical Genomics Center [NCGC] MLPCN Grant: R03-MH092170-01 Assay Provider: Shyam Biswal, Johns Hopkins University Assay Overview: Nrf2 is a transcription factor that maintains cellular redox homoestasis and protects cells from xenobiotics. Nrf2 binds to the antioxidant response element (ARE) to induce gene expression of a broad spectrum of genes that encode for antioxidants. […] Finding a small molecule that act as an inhibitor of Nrf2 function would represent a novel therapeutic target that could lead to improvement in survival of patients undergoing chemo- and/or radio- therapy. 1. Shibata, T., et al., Genetic Alteration of Keap1 Confers Constitutive Nrf2 Activation and Resistance to Chemotherapy in Gallbladder Cancer. Gastroenterology, 2008. 2. Sjoblom, T., et al., The consensus coding sequences of human breast and colorectal cancers. Science, 2006. 314(5797): p. 268-74.
Assay Protocol Summary: A concentration-response assay was performed with A549 ARE_Fluc cells which are suspended in 5% FBS OPTI-MEM. Five uL were dispensed into 1536-well white TC-treated plate using the Kalypsys dispenser to achieve a density of 5000 cells/well in all columns except column 1. The plate is incubated at 37deg C at 5% CO2 for 2 hours before 23 nL of compounds are added with the Kalypsys pin tool equipped with a 1,536-pin array containing 10-nL slotted pins (FP1S10, 0.457-mm diameter, 50.8 mm long; V&P Scientific). The control compounds Budesonide and Staurosporine are both added at a concentration of 2mM and Budesonide is also added as a 1:10 titration, starting at 200uM, to achieve dose-response. After an 18-24 hour incubation at 37deg C at 5% CO2, 5ul of medium is added to column 1. Afterwards 1ul of 5x of CellTiter-Fluor (Promega) is added to every well. The plate is then incubated at 37deg C at 5% CO2 for 30 minutes before they are read on the ViewLux (Perkin Elmer) for a fluorescent read Ex=405(10)/Em=525(10) for a 3 second exposure, 2x binning, and high gain. Then 3 uL of 3x BugLite is dispensed into all wells and the plate is incubated at ambient room temperature for 15 minutes. Afterwards another ViewLux read is performed using the clear filter to get a luminescent read with the settings of 40 second exposure, 2x binning, and high gain. Cytotoxicity is assessed through the first fluorescent read and then biochemical activity against Nrf2 is measured in the luminescent read.
(In general: In qHTS, concentration-response curves come from the screen itself.)
`CCCN(CCC)[C@@H]1CCc2cccc(O)c2C1`: the viability change was -3.45% and the “activity change, negative = inhibition” value was -1.28% (inactive).
In the case of `CC(C)NP(=O)(NC(C)C)OP(=O)(NC(C)C)NC(C)C`, the viability change stood at 0.686% and the “activity change, negative = inhibition” value is 20.6% (inactive).
On to `NCCc1ccc(S(=O)(=O)F)cc1`, for which the viability change was -2.23% and the “activity change, negative = inhibition” value was -5.35% (inactive).
The like results for `COc1ccc2[nH]cc(CCN)c2c1` were, in that order, 0.303% and 5.31% (inactive).
`NC(CCCCCP(=O)(O)O)C(=O)O` (stereo not given): the viability change came to 13.6% and the “activity change, negative = inhibition” value was 0.448% (inactive).
For the compound `OCc1cnc[nH]1`, the viability change was determined as 1.78% and the “activity change, negative = inhibition” value was -2.55% (inactive).
For the compound `CCCC[N+]1(C)C2CC(OC(=O)[C@H](CO)c3ccccc3)CC1C1OC12` (stereo not given in full), the viability change was -6.93% and the “activity change, negative = inhibition” value is -9.47% (inactive).
On the same counts, the results for `C#CCN[C@H](C)Cc1ccccc1` are 0.263% and 7.64% (inactive).
With `C[N+]1(C)CCOC(O)(c2ccc(-c3ccc(C4(O)C[N+](C)(C)CCO4)cc3)cc2)C1` (stereo not given), the viability change is -1.71% and the “activity change, negative = inhibition” value is -1.97% (inactive).
On to `CCCN1CCc2cccc3c2[C@H]1Cc1ccc(O)c(O)c1-3`, for which the “activity change, negative = inhibition” value is -17.8% (inactive) and the viability change turned out to be 0.172%.
On the same counts, the results for `CCCN(CCC)C1CCc2cccc(O)c2C1` (stereo not given) are -1.68% (inactive) and 4.06%.
On the same counts, the results for `NCCc1c[nH]c2ccc(C(N)=O)cc12` are 6.98% (inactive) and 4.69%.
The like results for `Cc1[nH]c2ccc(O)cc2c1CCN` were, in that order, 7.44% (inactive) and -7.71%.
Turning to `C=CCN1CCC23c4c5ccc(O)c4O[C@H]2C(=O)CC[C@@]3(O)C1C5` (stereo not given in full), the viability change was 2.4% and the “activity change, negative = inhibition” value is -13.2% (inactive).
On the same counts, the results for `COc1cc(CC(C)N)c(OC)cc1I` (stereo not given) are -12.3% and -9.97% (inactive).
The like results for `NCC(O)c1cc(O)c(O)cc1F` (stereo not given) were, in that order, -0.467% and 4.57% (inactive).
With `O=C1C=CC(=O)C=C1`, the “activity change, negative = inhibition” value was -3.62% (inactive) and the viability change was -5.52%.
The like results for `CCCn1c(=O)c2[nH]c(C3CCCC3)nc2n(CCCOC(=O)c2ccc(S(=O)(=O)F)cc2)c1=O` were, in that order, 0.969% (inactive) and -2.37%.
On the same counts, the results for `N[C@@H](Cn1ccc(=O)[nH]c1=O)C(=O)O` are -12.2% (inactive) and 2.76%.
Consider `NC(N)=Nc1ccc2[nH]c3c(c2c1)C[C@@]1(O)[C@H]2Cc4ccc(O)c5c4[C@@]1(CCN2CC1CC1)[C@H]3O5`, for which the “activity change, negative = inhibition” value is 17.9% (inactive) and the viability change turned out to be 4.74%.
